In the library only some 21% were active in any assay of this set; here they are far more common.
Pf growth 96h: P. falciparum growth inhibition at 96 hours. Potency, µM (highest dose often 28.7 µM), for the others: top-dose activity change, negative = inhibition, actives largely listed as inhibitors. 320,000 compounds, 6.9% hits. P. falciparum luciferase reporter growth, 96 h. AID 504834; further: potency means the concentration at half of the fitted maximal effect; on the % scale 0 is the no-effect control and ±100 the full control effect
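Luminescence readout: decreased luciferase signal marks inhibited growth of reporter-expressing P. falciparum in infected red cells (2% hematocrit, 0.05% parasitemia final), exposed to compound two generations (96 h, 37 C, 5% CO2).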
Pf growth 48h: P. falciparum growth inhibition at 48 hours (one generation); P. falciparum luciferase growth in erythrocytes, 48 h; Potency, µM (doses to about 28.7 µM), for inactives: at the top dose activity change, negative = inhibition, most hits filed as inhibitors; 310,000 compounds, 5.9% hits; AID 504832; further: potency means the concentration at half of the fitted maximal effect; on the % scale 0 is the no-effect control and ±100 the full control effect
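Luciferase-expressing P. falciparum in infected erythrocytes (2% hematocrit, 0.1% parasitemia final) in RPMI 1640/0.5% Albumax were exposed to compound for 48 hours at 37 C, 5% CO2; growth read as luminescence.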
Shiga toxin inh: blocks Shiga toxin action in Vero cells | Vero cells, Shiga toxin protein synthesis inhibition reporter | inhibition, % at 38.7 µM | 290,000 compounds, 9.2% hits | AID 2315; in the data active means inhibition mostly above about 28%, no sharp cut-off; inactive means mostly below about 43%; further: 0% is about no effect
HCV inh: HCV inhibition; Potency, µM (series often up to 41.8 µM), for the others: at the highest dose activity change, negative = inhibition, actives largely listed as inhibitors; 340,000 compounds, 3.4% hits; Huh7.5.1 HCVcc-Cre infection, luciferase reporter, 44 h; further: potency means the concentration at half of the fitted maximal effect; on the % scale 0 is the no-effect control and ±100 the full control effect
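A cell-based infection assay in which seeded cells (1,000 per well) receive test compound after 4 h, are inoculated with HCVcc-Cre at approximately 0.5 moi, and are incubated 44 h before luminescence detection.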
Cycloheximide cs: counter-screen hit for Shiga toxin inhibitors, cycloheximide; cell reporter, cycloheximide protein synthesis inhibition counterscreen; max response, %; 300,000 compounds, 12% hits; AID 2314; in the data active means max response mostly above about 13%, no sharp cut-off; inactive means mostly below about 14%; further: read at 38.3 µM for the half of the compounds with a filed dose; 0% is about no effect
HCMV inh: human cytomegalovirus inhibition; HFF cells, HCMV-luciferase reporter, 72 h; stronger effect = lower value; activity change, negative = inhibition, % at 57.5 µM; 410,000 compounds, 4.5% hits; in the data active means activity change below about -60%; inconclusive means no clear call, values can overlap the other calls; inactive means above about -39%; further: on the % scale 0 is the no-effect control and ±100 the full control effect
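HFF cells seeded 16 h at 37C, treated with compounds, infected with luciferase-reporter HCMV at MOI 1 PFU/cell; luciferase read at 72 h post infection, normalized to buffer-only and Salinomycin controls.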
* = called active by the depositor; ? = inconclusive; nt = no result given; + = active, no number. Unless noted, the call rests on the fitted dose curve; in most records, active means well fitted inhibition curve with a large enough effect; inconclusive means small, poorly fitted or top-dose-only effect, or another doubt; inactive means no such curve, though single readings can be large or run the other way.

SMILES	Pf growth 96h	Pf growth 48h	Shiga toxin inh	HCV inh	Cycloheximide cs	HCMV inh
CCc1nc2ccccc2c(C(=O)OCC(=O)N(CCOC)c2c(N)n(Cc3ccccc3)c(=O)[nH]c2=O)c1C	?	13.1µM*	nt	14.1µM*	nt	?
COc1ccc(N2C(=O)N[C@@H](Cc3ccccc3)C2=O)cc1OC	6.2%	-6.3%	-13.7	-1.7%	-2.3	6.4
O=C(c1cnccn1)N1CCc2ccccc2C1	-16.7%	1.5%	23.9	13.4%	1.3	-100.3*
C=C1C(=O)O[C@@H]2C[C@@H](C)[C@@H]3C=CC(=O)[C@@]3(C)[C@@H](OC(C)=O)[C@H]12	2.94µM*	2.08µM*	-10.6	2.82µM*	-8.2	-99.2*
CCn1c(SCC(=O)c2ccc(NC(C)=O)c(OC)c2)nnc1-c1ccc(NS(C)(=O)=O)cc1	0.0%	-27.5%	-6.3	-11.7%	-2.1	-37.7
O=C(COC(=O)Cc1ccc(F)cc1)NC(=O)c1ccccc1	-3.2%	18.7%	nt	7.7%	nt	-33.8
CCc1nn2c(=O)c(S(=O)(=O)Nc3ccc(Br)cc3F)c(C)nc2s1	nt	nt	nt	nt	nt	0.1
COCCC(=O)N1CCC(Oc2ccc(C(=O)NCc3nccn3C)cc2)CC1	?	2.0%	-9.6	9.8%	11.0	2.3
COc1ccc(Br)c(C(=O)OCC(=O)N2CCC(Cc3ccccc3)CC2)c1	-6.9%	13.1µM*	nt	11.8%	nt	-21.7
C[C@H]1CN([C@@H](C)CO)C(=O)CCCn2nncc2CO[C@@H]1CN(C)S(=O)(=O)c1cccs1	nt	nt	nt	nt	nt	-8.6
O=C(/C=C/c1c(F)cccc1Cl)c1ccc(F)cc1	78.0%	?	131.9*	9.4%	34.7*	-4.8
O=C(NCCc1ccccc1)C(c1cccs1)N(C(=O)c1csnn1)C1CC1 (stereo not drawn)	?	-11.9%	-13.4	13.0%	-3.6	5.5
Cc1ccc(Cl)cc1N1CCN(C(=O)c2ccc(C)c(-n3c(C)nc4cccnc43)c2)CC1	nt	nt	nt	nt	nt	0.0
COc1cccc(C(C(=O)NC2CCCCC2)N(C(=O)c2ccco2)c2ccc(-n3cnnn3)c(C)c2)c1 (stereo not drawn)	-9.6%	14.7µM*	0.6	-6.1%	-0.9	-3.5
c1csc(COc2ccccc2CNC2CCCCC2)c1	-28.5%	?	-16.1	?	-2.7	-30.6
CCOC(=O)CC1CCCCN1C(=O)c1cc(COc2cccc3cnccc23)on1 (stereo not drawn)	42.8%	-26.7%	-4.8	2.24µM*	8.7	-87.0*
COc1ccc(OCC(=O)Nc2ccc(NC(=O)c3ccco3)cc2)cc1	nt	3.8%	78.1*	-1.0%	24.3*	41.9
CCOC(=O)C(=CNc1nc2ccc(C(=O)OCC)cc2s1)C(=O)OCC	25.4%	6.4%	2.8	?	0.8	13.0
O=C(c1ccccc1N(Cc1ccccc1)S(=O)(=O)c1ccccc1)N1CCOCC1	0.1%	-64.7%	-9.6	5.6%	-1.0	-27.4
O=C(CCCCl)NC1=NN(c2ccccc2)C(=O)C1	26.3%	8.2%	15.8	-7.5%	6.0	-30.2
c1ccc(CSc2ccc(-c3ccccn3)nn2)nc1	-78.7%	104.7%	97.7*	?	47.8*	-39.0
Cc1ccc(C(=O)COC(=O)C2CCC2)cc1	20.4%	19.8%	48.4*	20.6%	36.5*	nt
CCCN(CCC)S(=O)(=O)c1ccc(C(=O)OCCN2C(=O)c3cccc4c(N5CCOCC5)ccc(c34)C2=O)cc1	?	?	-4.8	?	-3.8	nt
COc1ccc2[nH]cc(CCN=C(NC(=O)c3ccccc3OC)Nc3nc(C)cc(C)n3)c2c1	nt	nt	nt	nt	nt	-95.8*
C=CCN(C(=O)CCC(=O)Nc1cc(C)on1)C(C(=O)NC1CCCC1)c1ccc(CC)cc1 (stereo not drawn)	-6.9%	?	-14.1	-13.1%	-2.4	-31.9
SMILES	Pf growth 96h	Pf growth 48h	Shiga toxin inh	HCV inh	Cycloheximide cs	HCMV inh
O=C(NCCc1ccccc1)C1CCC(=O)N1C1CCCC1 (stereo not drawn)	24.8%	12.7%	28.1	?	6.2	35.6
COc1cccc(-n2cc(C(=O)NCc3ccc(C)cc3)c3ccccc3c2=O)c1	nt	nt	nt	nt	nt	-34.7
COc1ccc(-c2[nH]c(-c3cccc(OC)c3)nc2SCC(=O)NCc2ccco2)cc1	?	?	10.9	11.2µM*	0.7	5.9
CC(=O)c1cc(NC(=O)c2ccc(C)cc2)c(=O)oc1/C=C/N(C)C	63.7%	70.0%	52.0*	?	47.9*	18.2
CN(C)CCCN1C(=O)c2cc3ccccc3cc2C1=O	16.8%	0.4%	-5.7	12.5%	6.7	18.9
CCN(c1cccc(C)c1)c1ncnc2nc[nH]c12	?	?	-4.4	?	-0.7	-25.3
O=S(=O)(c1ccc(OC(F)(F)F)cc1)N1CCC(c2nnnn2-c2ccc(F)cc2)CC1	nt	nt	nt	nt	nt	-73.1*
O=C(NCc1ccccc1Cl)C(=O)NCC1OCCN1S(=O)(=O)c1cccs1 (stereo not drawn)	-14.3%	-19.9%	27.9	-26.2%	21.4*	?
COc1ccc(CCN2C(=O)c3[nH]nc(-c4ccccc4O)c3C2c2ccc(O)c(OC)c2)cc1 (stereo not drawn)	nt	nt	nt	nt	nt	-12.1
CC1(C)Cc2ccccc2-c2nnc(-c3ccccc3)n21	nt	-8.6%	-14.8	?	6.1	-10.4
CCCN1C(=O)c2[nH]nc(-c3cc(Cl)c(C)cc3O)c2C1c1ccc(O)c(OC)c1 (stereo not drawn)	10.4µM*	?	-6.7	-29.8%	-1.1	-28.2
CC(C)NC(=O)c1ccccc1NC(=O)C1COc2ccccc2O1 (stereo not drawn)	-16.7%	10.4µM*	14.4	?	-4.7	-32.7
c1ccc(N2CCN(c3ccccc3)C2c2cccnc2)cc1	481.7%	3.7µM*	48.2*	-9.0%	25.6*	-20.6
O=C1CN(C(=O)COC(=O)c2ccc([N+](=O)[O-])o2)c2ccccc2N1	3.5%	-5.6%	nt	?	nt	0.0
Cc1ccc(NC(=O)C2CCCN2C(=O)OCc2ccccc2)c(O)c1 (stereo not drawn)	5.22µM*	?	-3.9	-6.6%	-3.9	0.0
CC(=O)c1c(C)[nH]c(C(=O)NCCc2c[nH]c3ccccc23)c1C	37.6%	10.1%	41.1*	?	39.1*	131.7
Cc1ccc2c(c1)c(C)c(C)n2CC(O)Cn1nc(C)cc1C (stereo not drawn)	nt	?	2.6	-16.6%	-1.0	-20.8
Cc1ccc(CCNc2ccccc2)c[n+]1[O-]	nt	nt	11.3	6.5%	15.1*	74.4
COc1ccc(NS(=O)(=O)c2ccc3oc(Nc4ccc5c(c4)OCCO5)nc3c2)cc1	-9.6%	-28.3%	+	3.98µM*	30.1*	-84.7*
COc1cc(NC(=O)N2CCC(CN3CCOCC3)CC2)cc(OC)c1OC	nt	nt	nt	nt	nt	21.3
O=C(OCc1ccccc1)N1CCC2CC1c1cc(N3CCOCC3)ccc12 (stereo not drawn)	nt	nt	nt	0.316µM*	nt	14.5
Cc1noc(C)c1C(=O)Nc1nc2ccc(Cl)cc2s1	49.0%	50.1%	89.2*	-24.0%	41.9*	0.9
CS(=O)(=O)c1ccc(Nc2cc3c(cn2)ncn3Cc2ccco2)cc1	nt	nt	nt	nt	nt	-18.4
O=C(OCn1ncc(Cl)c(Cl)c1=O)c1ccc(F)cc1	?	?	-23.8	nt	-7.7	nt
CCc1ccccc1NC(=O)N1CCCc2ccccc21	61.0%	30.0%	59.2*	7.0%	43.5*	16.3
CCOC(=O)C1=C(C)N(C)C(=O)NC1c1cccc2ccccc12 (stereo not drawn)	7.3%	2.5%	-6.5	2.5%	-0.7	-22.7

Assay outcomes from PubChem BioAssay.
